Experimental data from PubChem BioAssay (NCATS).
“And” between values parts separate entries of the source, which are not always exact repeats. Equal entries are not always repeated. Results filed as inconclusive are left out. The source made the active and inactive calls. The call rests on the fitted dose curve; in most records, active means well fitted curve in the direction sought with a large enough effect; inconclusive means small, poorly fitted or top-dose-only effect, or another doubt; inactive means no such curve, though single readings can be large; an effect the other way counts as inactive or inconclusive.

What was measured:
[1] = Viability qHTS for spleen associated tyrosine kinase inhibitor (SYKi) naive MV4-11 cells (AID 1963823); further: nearly all actives have a fitted effect of over 40% in size; further: potency means the concentration at half of the fitted maximal effect
Outline: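 CellTiter-Glo luminescence, 10 min room-temperature incubation, gave viability. Cells: naive MV4-11 (500/well), treated 72 hr at 37 C, 5% CO2.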

[2] = Viability qHTS for spleen associated tyrosine kinase inhibitor (SYKi) drug resistant MV4-11 cells (AID 1963824); further: nearly all actives have a fitted effect of over 35% in size; further: potency means the concentration at half of the fitted maximal effect
Outline: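 SYK-inhibitor-resistant MV4-11 AML cells were seeded at 500 per well onto compound and cultured 72 hours (37 °C, 5% CO2). CellTiter-Glo was then added, and after 10 min at room temperature, luminescence gave viability.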

[3] = Quantitative highthroughput screen to assess conditional lethalithy of NOMO1 cells grown in RPMI1640 with untreated serum (RPMI+s) (AID 1963876); further: nearly all actives have a fitted effect of over 35% in size; further: potency means the concentration at half of the fitted maximal effect;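 on Viability: 100% = DMSO wells and 0% = empty wells without cells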
Outline: (§1)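 Each medium arm—HPLM with 10% dialyzed FBS, or RPMI1640 with 5 mM glucose and 10% untreated or dialyzed FBS—was screened against an 11-point, 3-fold compound titration for 48 h at 37 °C, with CellTiter-Glo luminescence as endpoint.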

[4] = Quantitative highthroughput screen to assess conditional lethalithy of NOMO1 cells grown in Human Plasma-Like Medium with dialyzed fetal bovine serum (HPLM+ds) (AID 1963878); further: nearly all actives have a fitted effect of over 35% in size; further: potency means the concentration at half of the fitted maximal effect;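 on Viability: 100% = DMSO wells and 0% = empty wells on each plate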
Outline: as §1

[5] = Quantitative highthroughput screen to assess conditional lethalithy of P12 Ichikawa cells grown in RPMI1640 with dialyzed fetal bovine serum (RPMI+ds) (AID 1963880); details: Potency: P12-Ichikawa viability; further: nearly all actives have a fitted effect of over 35% in size; further: potency means the concentration at half of the fitted maximal effect;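 on Viability: 100% = DMSO wells and 0% = empty wells on each plate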
Outline: as §1

[6] = Quantitative highthroughput screen to assess conditional lethalithy of SEM cells grown in Human Plasma-Like Medium with dialyzed fetal bovine serum (HPLM+ds) (AID 1963882); further: nearly all actives have a fitted effect of over 35% in size; further: potency means the concentration at half of the fitted maximal effect; on Viability: series mostly up to about 46 µM
Outline: as §1

[7] = Cellular viability qHTS for adrenocortical cancer (ACC) cell line SW-13 (AID 1963989); details: SW-13 ACC cells viability, CellTiter-Glo, 48 h; activity (max response): stronger effect = lower value; further: nearly all actives have a fitted effect of over 65% in size; further: potency means the concentration at half of the fitted maximal effect;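 on activity (max response): cells grown in serum-free medium with ITS supplement; on the % scale 0 is the no-effect control and ±100 the full control effect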
Outline: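 Luminescent ATP read-out (CellTiter-Glo, 20 min at room temperature) measured metabolically competent SW-13 cells after 48 h compound treatment. Final concentrations spanned up to 46 uM; bortezomib served as positive control.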

[8] = Quantitative highthroughput screen to assess conditional lethalithy of NOMO1 cells grown in RPMI1640 with dialyzed fetal bovine serum (RPMI+ds) (AID 1963877); further: nearly all actives have a fitted effect of over 30% in size; further: potency means the concentration at half of the fitted maximal effect;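 on Viability: series mostly up to about 46 µM; 100% = DMSO control wells and 0% = empty wells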
Outline: as §1

[9] = Quantitative highthroughput screen to assess conditional lethalithy of SEM cells grown in RPMI1640 with unreated serum (RPMI+s) (AID 1963883); further: nearly all actives have a fitted effect of over 35% in size; further: potency means the concentration at half of the fitted maximal effect;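 on Viability: 100% = DMSO wells and 0% = empty wells without cells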
Outline: as §1

[10] = Quantitative highthroughput screen to assess conditional lethalithy of SEM cells grown in RPMI1640 with dialyzed fetal bovine serum (RPMI+ds) (AID 1963884); further: nearly all actives have a fitted effect of over 35% in size; further: potency means the concentration at half of the fitted maximal effect;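 on Viability: series mostly up to about 46 µM; 100% = DMSO control wells and 0% = empty wells without cells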
Outline: as §1

[11] = Cellular viability qHTS for adrenocortical cancer (ACC) cell line NCI-H295R (AID 1963990); further: nearly all actives have a fitted effect of over 60% in size; further: potency means the concentration at half of the fitted maximal effect
Outline: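 IC50 and maximal efficacy derive from four-parameter logistic modelling of titration curves, with reads scaled between DMSO-only wells (0%) and doxorubicin hydrochloride (100% inhibition). Compounds spanned up to 46 uM over 48 h.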

[12] = Quantitative highthroughput screen to assess conditional lethalithy of P12 Ichikawa cells grown in Human Plasma-Like Medium with dialyzed fetal bovine serum (HPLM+ds) (AID 1963879); details: Potency: viability
Outline: as §1

[13] = Quantitative highthroughput screen to assess conditional lethalithy of P12 Ichikawa cells grown in RPMI1640 with untreated serum (RPMI+s) (AID 1963881); details: Potency: viability; further: nearly all actives have a fitted effect of over 35% in size; further: potency means the concentration at half of the fitted maximal effect;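 on Viability: series mostly up to about 46 µM; 100% = DMSO wells and 0% = empty wells without cells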
Outline: as §1

CN1C[C@@H]2CN(c3ccc(-c4ccccc4)nn3)C[C@@H]2C1
inactive: Potency [1]
active: Potency [2] 580 nM

Cc1cccc(NC(=O)c2ccc(C(F)(F)F)cc2C(=O)O)n1
inactive: Potency [1] | Potency [2]

CC[C@@]1(O)C(=O)OCc2c1cc1n(c2=O)Cc2cc3ccccc3nc2-1
active: Potency [1] 23.5 nM | Potency [2] 23.5 nM | Potency [3] 0.0743 µM | Potency [4] 0.0662 µM | Potency [5] 20.9 nM | Potency [6] 46.9 nM | Potency [7] 126 nM

C=CC(C)(C)c1[nH]c2c(CC=C(C)C)cc(CC=C(C)C)cc2c1C[C@@H]1NC(=O)[C@H](C)NC1=O
inactive: Potency [1] | Potency [2]

CC12Cc3cn[nH]c3C=C1CCC1C2CCC2(C)C1CCC2(C)O (configuration not stated)
active: Potency [1] 25900 nM | Potency [2] 20600 nM

O=C1N[C@@H](Cc2ccccc2)CN2CCCC[C@@H]12
inactive: Potency [1] | Potency [2]

CC(=O)O[C@H]1CN2CCC1CC2
inactive: Potency [1] | Potency [2]

CN[C@H]1[C@H](O)[C@H](O[C@@H]2[C@@H](O)[C@H](O[C@H]3O[C@H]([C@H](C)O)[C@@H](O)[C@H](O)[C@H]3N)[C@@H](N)C[C@H]2N)OC[C@@]1(C)O
inactive: Potency [1] | Potency [2]

Cc1ncc(OC[C@@]2(c3cccc(F)c3)C[C@H]2C(=O)Nc2ccc(F)cn2)c(C)n1
inactive: Potency [1] | Potency [2] | Potency [3] | Potency [8] | Potency [6] | Potency [9] | Potency [10] | activity (max response) [7] 7.8% | Potency [11]

C/C=C(\C)C(=O)O[C@H]1CC2C(=C1C)[C@H]1OC(=O)[C@](C)(O)[C@]1(O)[C@H](OC(=O)CCC)C[C@@]2(C)OC(C)=O (some centres not stated)
active: Potency [1] 1780 nM | Potency [2] 563 nM

CCCC[N+]1(C)[C@H]2CC(OC(=O)[C@H](CO)c3ccccc3)C[C@H]1[C@H]1O[C@H]12 (some centres not stated)
inactive: Potency [1] | Potency [2] | Potency [12] | Potency [13] | Potency [6] | Potency [10] | activity (max response) [7] -1.99% | Potency [11]
active: Potency [3] 18.7 µM | Potency [4] 11.8 µM

COc1ccc(CN(C(=O)[C@@H](N)Cc2c(C)cc(C(N)=O)cc2C)[C@@H](C)c2ncc(-c3ccccc3)[nH]2)cc1C(=O)O
inactive: Potency [1] | Potency [2]

Oc1ccc2c3c1O[C@H]1[C@H](N(CCCl)CCCl)CC[C@@]4(O)[C@@H](C2)N(CC2CC2)CC[C@]314
inactive: viability (% of control) [1] 89.3% [at 9.25 µM] | viability, % of control [2] 83.4% [at 9.25 µM]

CNCC(O)c1ccc(O)cc1 (configuration not stated)
inactive: Potency [1] | Potency [2] | Potency [3] | Potency [4] | Potency [12] | Potency [13] | activity (max response) [7] -3.15% and -7.74% | Potency [11]

C=C(C)[C@@H]1[C@H]2OC(=O)[C@H]1[C@]1(O)C[C@H]3O[C@]34C(=O)O[C@H]2[C@]14C
inactive: Potency [1] | Potency [2]

C[C@@H]1C[C@@H]([C@H](O)CC2CC(=O)NC(=O)C2)C(=O)[C@@H](C)C1
active: Potency [1] 376 nM and 417 nM | Potency [2] 841 nM and 590 nM | Potency [3] 1.66 µM | Potency [8] 1.66 µM | Potency [13] 264 nM | Potency [6] 418 nM | Potency [9] 332 nM | Potency [10] 590 nM | Potency [7] 1.84 µM and 1.78 µM | Potency [11] 920 nM and 1 µM

COC(=O)[C@@]1(C)C(=O)C=C[C@]2(C)c3c(O)cc(C(C)C)cc3[C@H](O)[C@@H](OC(C)=O)C12 (some centres not stated)
active: Potency [1] 11200 nM | Potency [2] 8930 nM

COC(=O)[C@@H](N)CCCN=C(N)N[N+](=O)[O-]
inactive: Potency [1] | Potency [2] | Potency [3] | Potency [4] | Potency [12] | Potency [5] | Potency [13] | Potency [6] | activity (max response) [7] 6.1%

Fc1cc(F)c2c(c1)C1C=CCC1C(c1cccnc1)N2 (configuration not stated)
active: Potency [1] 3660 nM | Potency [2] 2910 nM

CC(=O)O[C@H]1C[C@]2(O)[C@@H]3CC[C@@H]4C[C@@H](O)CC[C@]4(C)[C@H]3CC[C@]2(C)[C@H]1c1ccc(=O)oc1
active: Potency [1] 25.9 nM | Potency [2] 23.1 nM

C[C@]12CC[C@H](O)C[C@H]1CC[C@@H]1[C@@H]2[C@H](O)C(=O)[C@]2(C)[C@@H](c3ccc(=O)oc3)CC[C@]12O
active: Potency [1] 10.3 nM | Potency [2] 9.2 nM

CCC1(c2ccc(N)cc2)CCC(=O)NC1=O (configuration not stated)
inactive: Potency [1] | Potency [2] | Potency [3] | Potency [4] | Potency [12] | Potency [13] | Potency [9] | activity (max response) [7] -1.13% and 5.11% | Potency [11]

COC1CC(OC2CCC3(C)C(CCC4C3CCC3(C)C(C5=CC(=O)OC5)C(OC(C)=O)CC43O)C2)OC(C)C1OC1OC(CO)C(O)C(O)C1O (configuration not stated)
active: Potency [1] 769 nM | Potency [2] 485 nM

CC[C@@H](C(N)=O)N1CCCC1=O
inactive: Potency [1] | Potency [2] | Potency [3] | Potency [4] | Potency [12] | Potency [5] | activity (max response) [7] -2.57% | Potency [11]
